Assay outcomes: PubChem BioAssay, several laboratories
Rtt109 Vps75: inhibitors of C. albicans Rtt109/Vps75 HAT, primary screen, biochemical, ThioGlo CoA-SH fluorescence, plate reader | purified Rtt109/Vps75, 4 h | inhibition, % at 34.9 µM | 330,000 tested, 0.16% active | AID 540336, 2011;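 active = inhibition of at least 50% in every replicate; inconclusive = best replicate reaches 50% inhibition but some replicates fall short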
Cardio protect: cardioprotection against H2O2-induced cell death, primary screen, uHTS, H9c2 cells, ATPLite luminescence; AID 588492, 2011; H9c2 cardiomyocytes, H2O2 injury protection, 2 h; protection from H2O2 cell death, % at 20 µM; 360,000 tested, 0.63% active;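 active = compounds giving at least 50% protection of heart cells from peroxide-induced death in the single-dose screen, raw or plate-pattern-corrected value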;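 note: 0% = DMSO wells with peroxide and 100% = DMSO wells without peroxide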
HGIII-sPLA2 inh: human group III sPLA2 inhibitors, primary screen, biochemical, QFRET, BODIPY PC-A2 liposome substrate | QFRET BODIPY PC-A2 liposome hydrolysis, fluorescence | inhibition, % at 12.2 µM | 370,000 tested, 0.56% active;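 active = inhibition above mean plus 3 SD of compounds lying within the high and low control bounds, cut at about 19% in these data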;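 note: 0% = median of test compound wells and 100% = no enzyme DMSO wells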
Target sequence (Q9NZ20 whole entry, looked up): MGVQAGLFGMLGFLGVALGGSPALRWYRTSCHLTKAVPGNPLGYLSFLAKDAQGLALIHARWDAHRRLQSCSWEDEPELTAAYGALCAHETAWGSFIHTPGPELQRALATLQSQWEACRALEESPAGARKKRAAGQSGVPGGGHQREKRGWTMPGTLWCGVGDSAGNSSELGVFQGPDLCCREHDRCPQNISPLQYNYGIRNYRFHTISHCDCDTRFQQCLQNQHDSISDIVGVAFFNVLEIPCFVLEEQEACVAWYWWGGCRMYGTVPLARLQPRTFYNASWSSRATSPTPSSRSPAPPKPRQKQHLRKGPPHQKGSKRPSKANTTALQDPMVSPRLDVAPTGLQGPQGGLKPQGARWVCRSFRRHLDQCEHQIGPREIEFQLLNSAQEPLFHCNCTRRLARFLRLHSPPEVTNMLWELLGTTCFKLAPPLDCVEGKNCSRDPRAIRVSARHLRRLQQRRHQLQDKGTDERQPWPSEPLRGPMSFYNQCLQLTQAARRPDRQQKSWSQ
DAGLB inhibitor: DAGLB lipase inhibitors, primary screen, biochemical, fluorescence, HTS; HEK293T DAGLB membrane lysate, EnzChek fluorogenic substrate; inhibition, % at 5.17 µM; 340,000 tested, 0.059% active; AID 504411, 2011; in the data active = inhibition above about 34%;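 note: 0% = enzyme with vehicle and 100% = wells lacking enzyme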
ABHD5 PLIN5 PPI: ABHD5-PLIN5 interaction inhibitors, primary screen, cell lysate, split luciferase complementation, luminescence; Split G. princeps luciferase complementation, 4 h; inhibition, % at 4 µM; AID 602281, 2012; 360,000 tested, 0.78% active;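 active = inhibition above the mean inhibition across every tested compound plus 3 SD, cut at about 22% in these data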;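 note: 0% = DMSO only wells and the 100% control is not disclosed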
Myeloid diff 2: induction of myeloid progenitor differentiation, primary screen, cell-based, flow cytometry, MLPCN library; ER-HoxA9 myeloid progenitors, lysozyme-GFP differentiation; calls only at 10 µM; 360,000 tested, 1% active;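 active = normalized GFP-positive differentiation at or above the plate's own cutoff, the solvent-only control mean plus 3 SD; inconclusive = no clear call, values can overlap the other calls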;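 note: cells exposed to compound for four days before flow analysis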
ABHD5-PLIN5 conf: ABHD5-PLIN5 interaction inhibitors, confirmation, biochemical, luminescence | shares compounds with ABHD5 PLIN5 PPI | inhibition, % at 4 µM | 2,200 tested, 67% active | AID 651612, 2012; in the data active = inhibition above about 23%;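 note: 0% = DMSO vehicle wells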
HNF4 split-luc: HNF4 dimerization inhibitors, counter-screen for ABHD5-PLIN5 interaction inhibitor project, biochemical, split-luciferase complementation, luminescence | 2,200 tested, 77% active | inhibition, % at 4 µM | shares compounds with ABHD5 PLIN5 PPI | AID 651674, 2012;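 active = mean inhibition across replicate wells exceeding the computed hit threshold, cut at about 13% in these data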;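 note: light from luciferase halves that rejoin when HNF4 fusion proteins dimerize; 0% = DMSO only wells and the 100% control is not given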
Starred values were filed as active, the others as inactive; i = inactive; u = inconclusive; x = no result given. The list is not random: actives were taken first. Their share in the collection is about 2.9%.

SMILES | Rtt109 Vps75 | Cardio protect | HGIII-sPLA2 inh | DAGLB inhibitor | ABHD5 PLIN5 PPI | Myeloid diff 2 | ABHD5-PLIN5 conf | HNF4 split-luc
O=C(Nc1cc(Cl)ccc1Cl)N1CCN(C(=O)Nc2cc(Cl)ccc2Cl)CC1 | 0.9 | -3.2 | 5.3 | 0.8 | -6.7 | i | x | x
O=C(COC(=O)/C=C/c1ccc(S(=O)(=O)N2CCOCC2)cc1)Nc1ccccc1F | 3.0 | -0.6 | 0.9 | -5.1 | 0.0 | i | x | x
COC(=O)c1ccc(NC(=O)C2C3C=CC(C3)C2C(=O)O)cc1 (stereo unspecified) | -9.4 | -4.0 | 11.9 | -1.3 | 1.4 | i | x | x
Cc1cccc(NC(=O)CSc2nnc(-c3cnccn3)n2Cc2ccco2)c1 | -0.6 | 5.3 | -6.6 | 4.4 | 67.7* | i | 10.5 | 11.4
O=C(CSC1=NS(=O)(=O)c2ccccc2N1)Nc1ccccc1F | 12.4 | -2.7 | -15.1 | -1.4 | 2.8 | i | x | x
CN1CCN(C2=Cc3ccccc3Sc3cc(F)ccc32)CC1 | 16.6 | 6.9 | -4.3 | 3.4 | 23.3* | i | 14.8 | 10.7
CC1(C)CC(=O)C=C(NC2=CC3OC(c4ccccc4)OCC3OC2=O)C1 (stereo unspecified) | -4.6 | -19.5 | 18.5 | -1.6 | 62.9* | i | 85.1* | 93.8*
O=C1CC(c2ccco2)Cc2nc(N3CCc4ccccc4C3)ncc21 (stereo unspecified) | 10.1 | 2.0 | -4.6 | 4.3 | 27.5* | i | 19.7 | 23.2*
COCCn1c(C)cc(/C=C2/SC(=O)N(CC(=O)N3CCCC3)C2=O)c1C | 13.9 | -3.0 | -0.4 | -4.7 | 6.1 | i | x | x
COc1ccc(/C=C\C(=O)c2c(O)ccc3c(C)cc(=O)oc23)cc1 | 6.5 | 30.6 | -2.7 | -0.5 | 46.9* | i | 60.7* | 43.9*
O=C(/C=C/c1ccc(Br)cc1)c1ccc(NC2=NCCCS2)cc1 | x | -14.1 | -15.9 | 6.8 | 88.6* | i | 95.0* | 83.9*
COCCCNCCCOc1ccc(C(C)(C)c2ccccc2)cc1 | -5.1 | 1.7 | 17.8 | 0.4 | 3.6 | i | x | x
Cc1csc(NC(=O)c2ccc(COc3cccc(F)c3)o2)n1 | x | x | 0.2 | x | x | x | x | x
CNC(=S)N(C)/N=C1/C(=O)N(Cc2c(Cl)cccc2Cl)c2ccccc21 | 7.7 | -14.3 | 15.0 | 8.2 | 26.7* | i | -3.8 | 15.9*
O=C1C2C3c4ccccc4C(c4ccccc43)C2C(=O)N1c1ccncc1 (stereo unspecified) | -10.2 | -8.1 | 1.1 | 1.5 | 2.8 | i | x | x
CCOc1cc(CNCCCN2CCOCC2)cc(Br)c1OCC(=O)Nc1cccc(C(F)(F)F)c1 | 12.4 | -16.0 | -10.4 | -2.2 | 24.6* | i | 16.8 | 15.0*
C/C(=C\c1ccccc1)C(=O)N1CCN(Cc2ccc3c(c2)OCO3)CC1 | 6.8 | 0.7 | -1.8 | -2.7 | -1.0 | i | x | x
Fc1ccc(-c2cc(-c3nnc4n3CCCCC4)c3ccccc3n2)cc1 | 9.0 | 1.8 | 12.5 | -0.7 | 0.7 | i | x | x
Nc1nc(N2CCN(C/C=C/c3ccccc3)CC2)nc2ccccc12 | 17.8 | 0.8 | -6.8 | 1.4 | 27.8* | i | 31.4* | 6.6
O=C(/C=C/c1ccccc1)CC(O)(c1ccccc1)C(F)(F)F (stereo unspecified) | 5.6 | -11.3 | -12.9 | 13.9 | 81.3* | i | 98.7* | 89.3*
O=C(NCc1ccc2c(c1)OCO2)c1cccs1 | 5.9 | 6.8 | -8.8 | -0.1 | 1.1 | i | x | x
COc1ccc(C2NC(=O)C(C#N)=C(S)N2c2ccccc2)cc1OC (stereo unspecified) | -5.9 | -4.9 | 7.8 | 0.1 | -3.0 | i | x | x
CCCN(C(=O)c1cc(S(=O)(=O)N2CCN(CC)CC2)ccc1Cl)C1CCS(=O)(=O)C1 (stereo unspecified) | 0.2 | 2.0 | 6.6 | 4.9 | 25.8* | i | 3.5 | 2.6
CCOC(=O)C(=O)/C(C#N)=C/Nc1ccc(Cl)cc1 | 2.1 | -7.2 | 4.7 | -1.1 | 3.8 | i | x | x
Cn1ncc(Br)c1C(=O)NC1CCCCCCC1 | -9.2 | -1.5 | 7.8 | -0.3 | 1.9 | i | x | x
SMILES | Rtt109 Vps75 | Cardio protect | HGIII-sPLA2 inh | DAGLB inhibitor | ABHD5 PLIN5 PPI | Myeloid diff 2 | ABHD5-PLIN5 conf | HNF4 split-luc
CC1Sc2ccc(S(=O)(=O)N3CCC(C(=O)Nc4ccc(Cl)cc4)CC3)cc2NC1=O (stereo unspecified) | 10.6 | -15.7 | -36.8 | -1.6 | 4.4 | i | x | x
O=C(NCCNC(=O)c1cc(OCC(F)(F)F)ccc1OCC(F)(F)F)Nc1ccccc1 | -9.4 | -5.7 | -3.4 | 0.8 | 2.1 | i | x | x
CC(C)Cc1ccc(C(C)CC2=CCC(CN(C)C)C2=O)cc1 (stereo unspecified) | -12.7 | -18.9 | 1.5 | 10.2 | 38.0* | u | 82.0* | 80.6*
O=C(c1cccs1)c1ccc(-c2cccs2)s1 | -0.1 | -32.3 | -10.9 | -16.3 | -0.2 | i | x | x
O=C(Nc1cccc(N2C(=O)C=CC2=O)c1)c1cccs1 | 1.3 | -11.4 | -3.4 | -3.6 | 29.7* | i | 48.0* | 95.6*
Cc1ccc(-n2nnnc2Sc2ccc(S(=O)(=O)NCCN(C)C)cc2[N+](=O)[O-])cc1 | 18.0 | -7.2 | -11.4 | -18.5 | 31.2* | u | 19.4 | 34.2*
Cc1cccc(NC(=O)CSc2nnc(-c3ccco3)c(-c3ccco3)n2)c1 | -5.6 | 0.6 | -3.1 | 3.1 | 25.7* | x | 90.3* | 66.8*
Cc1cccc(C(CC(=O)O)NC(=O)C(F)(F)F)c1 (stereo unspecified) | x | -8.5 | 3.2 | -0.2 | 7.5 | i | x | x
CCc1cc(=O)oc2cc(C)cc(OCC(=O)NCC(O)c3ccccc3)c12 (stereo unspecified) | -29.5 | 9.9 | 7.8 | -1.3 | 3.7 | i | x | x
N#C/C(=C/c1ccc(N2CCCCC2)o1)c1cccc(F)c1 | 4.8 | -4.6 | -6.2 | 5.2 | 19.8 | x | x | x
O=c1[nH][nH]c2c1[C@H](c1ccc(F)cc1)O[C@H](CCc1ccccc1)C2 | x | x | -45.6 | x | 27.1* | i | 14.6 | 36.4*
